Growth data for 8 compounds are collected here from PubChem BioAssay (NCI).

Common to all, as to assay: NCI-60 one-dose screen, 48 h (100 = growth as untreated, 0 = no growth, -100 = all killed)
In one test the test system is DU-145 prostate. The conditions noted are these: 10 µM unless noted.
A further test concerns K-562 leukemia. To be noted: 10 µM unless noted.
For the next test, the system named is MALME-3M melanoma. To be noted: 10 µM unless noted.
Another test has as its system MDA-MB-231 breast. The conditions noted are these: 10 µM unless noted.
In another test the test system is RXF 393 renal. To be noted: 10 µM unless noted.
The test system of a further test is SF-268 CNS. To be noted: 10 µM unless noted.
The subject of the next test is SF-295 CNS. The conditions noted are these: 10 µM unless noted.
A further test has as its system SF-539 CNS. To be noted: 10 µM unless noted.
The next test concerns UACC-257 melanoma. To be noted: 10 µM unless noted.
Another test deals with M14 melanoma. The conditions noted are these: 10 µM unless noted.
In another test the test system is HCT-15 colon. The conditions noted are these: 10 µM unless noted.
In the next test the test system is HT29 colon. The conditions noted are these: 10 µM unless noted.
The test system of the next test is SNB-75 CNS. To be noted: 10 µM unless noted.
The subject of the next test is SNB-19 CNS. The conditions noted are these: 10 µM unless noted.
The next test relates to U251 CNS. The conditions noted are these: 10 µM unless noted.
The test system of the next test is PC-3 prostate. To be noted: 10 µM unless noted.
Another test concerns SK-MEL-5 melanoma. The conditions noted are these: 10 µM unless noted.
Another test has as its system UACC-62 melanoma. The conditions noted are these: 10 µM unless noted.
In a further test the test system is LOX IMVI melanoma. The conditions noted are these: 10 µM.
The next test deals with SK-MEL-28 melanoma. To be noted: 10 µM unless noted.

This is part of a sample that, as a whole, favours compounds with a hit. Of some 83,000 tested, about 20% had one in any assay.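 Assay: single dose, 48 h. Readout: percent growth (0 = no net growth; negative = cell death). Active: <10.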 A number with no mark means an inactive call. Calls of active or inactive are those of the source.

`Cc1ccc(S(=O)(=O)c2nc(S(=O)(=O)c3ccc(C)cc3)c(Cl)s2)cc1`: the growth with DU-145 prostate is -22.5% (active); with K-562 leukemia, 5.15% (active); with MALME-3M melanoma, -90.4% (active); with MDA-MB-231 breast, -54.5% (active); in the test on RXF 393 renal, -76.9% (active); with SF-268 CNS, 108%. The growth in the test on SF-295 CNS was 94%; in the test with SF-539 CNS, -62% (active); with UACC-257 melanoma, 67.2%; in the test with M14 melanoma, 23.7%; in the test on HCT-15 colon, -87.6% (active); with HT29 colon it was -77.5% (active). The growth with SNB-75 CNS is 108%; with SNB-19 CNS, 81.4%; in the test on U251 CNS, -38.5% (active); in the test on PC-3 prostate it was 18%; with SK-MEL-5 melanoma it was 76.4%; with UACC-62 melanoma it was 39.7%. In the test with LOX IMVI melanoma, the growth was -93% (active).
`Cc1ccc(-c2nc(Nc3ccccc3S(N)(=O)=O)c3ccccc3n2)cc1`: the growth with DU-145 prostate is 77.6%; in the test on K-562 leukemia, 46.1%; in the test with MALME-3M melanoma, 97.7%; in the test with MDA-MB-231 breast, 21.6%; with RXF 393 renal, 51.1%; with SF-268 CNS, 70.1%. The growth in the test on SF-295 CNS was 94.4%; in the test with SF-539 CNS it was -11.9% (active); in the test with UACC-257 melanoma, 106%; with M14 melanoma, 90.3%; with HCT-15 colon it was 40.1%; in the test on HT29 colon, 95%. For the same compound, the growth is 91% with SNB-75 CNS; 89% with SNB-19 CNS; 57.5% in the test on U251 CNS; 64.4% in the test with PC-3 prostate; 87% with SK-MEL-5 melanoma; 70.7% with UACC-62 melanoma. In addition, the growth in the test on LOX IMVI melanoma was 9.36% (active); in the test on SK-MEL-28 melanoma, 107%.
As to `CC1(C)CC[C@]2(C(=O)O)CC[C@]3(C)C(=CCC4[C@@]5(C)C[C@@H](O)[C@@H]6OC(c7ccccc7Br)OC[C@@]6(C)C5CC[C@]43C)C2C1` (some centres not stated), the growth in the test on DU-145 prostate is 20%; in the test with K-562 leukemia, 11.6%; in the test with MALME-3M melanoma, 44%; with MDA-MB-231 breast, 32.4%; with RXF 393 renal, 22.7%; with SF-268 CNS, 24.2%. Further, the growth with SF-295 CNS is 10.6%; with SF-539 CNS, 26.8%; in the test on UACC-257 melanoma it was 18.2%; with M14 melanoma, 31.8%; in the test on HCT-15 colon, 8.96% (active); in the test on HT29 colon, 13.1%. Besides, the growth in the test on SNB-75 CNS is 48.1%; in the test on SNB-19 CNS it was 27.7%; in the test with U251 CNS it was 13.2%; with PC-3 prostate it was 13.1%; in the test on SK-MEL-5 melanoma, 7% (active); with UACC-62 melanoma, 28.5%. The growth is 13.5% in the test on LOX IMVI melanoma and 39.5% with SK-MEL-28 melanoma.
As to `COc1ccc(NC(=O)Nc2ccc(OCc3ccc(F)cc3)cc2)cc1`, the growth is 88.5% in the test on DU-145 prostate; 82.6% in the test with K-562 leukemia; 62.3% in the test with MALME-3M melanoma; 53.5% in the test on MDA-MB-231 breast; 35% in the test with RXF 393 renal; 61.3% in the test with SF-268 CNS. Besides, the growth in the test on SF-295 CNS is 102%; in the test on SF-539 CNS, 0.894% (active); in the test on UACC-257 melanoma, 85.9%; in the test on M14 melanoma it was 77%; in the test on HCT-15 colon, 91.1%; in the test on HT29 colon, 92.3%. Further, the growth in the test on SNB-75 CNS is 63.6%; with SNB-19 CNS it was 46.9%; in the test on U251 CNS, 34.8%; in the test on PC-3 prostate, 79.7%; in the test on SK-MEL-5 melanoma, 76.6%; in the test with UACC-62 melanoma, 82.6%. Also, the growth was 26.6% in the test with LOX IMVI melanoma and 75.5% in the test on SK-MEL-28 melanoma.
On to `COc1cc(C2CC(c3ccc(S(=O)(=O)NCCNc4nc(Nc5ccc(F)cc5)nc(N(C)C)n4)cc3)=Nc3c(N)nc(N)nc3N2)cc(OC)c1OC` (configuration not stated), for which the growth in the test with DU-145 prostate is 103%; in the test on K-562 leukemia, 47.2%; in the test on MALME-3M melanoma, 84.4%; with MDA-MB-231 breast it was 43.7%; in the test with RXF 393 renal, 74%; with SF-268 CNS, 82.8%. For the same compound, the growth in the test with SF-295 CNS was 94%; in the test with SF-539 CNS it was 86%; with UACC-257 melanoma, 97.9%; in the test on M14 melanoma, 101%; in the test on HCT-15 colon it was 92.5%; with HT29 colon, 96.5%. Besides, the growth with SNB-75 CNS is 82.8%; in the test on SNB-19 CNS it was 67.5%; with U251 CNS, 69.6%; in the test with PC-3 prostate, 86.3%; in the test on SK-MEL-5 melanoma, 64.2%; in the test with UACC-62 melanoma, 76.4%. Further, the figures for the growth in the test with LOX IMVI melanoma and with SK-MEL-28 melanoma were 66.9% and 88.1%, respectively.
Consider `COc1cc2oc(-c3cccc(C(=O)Nc4ccc(Cl)cc4)c3)cc(=O)c2c(OCCNC(=O)[C@@H](N)CCC(=O)O)c1OC`, for which the growth in the test with DU-145 prostate is 86.9%; in the test with K-562 leukemia, 32.2%; in the test on MALME-3M melanoma, 76.1%; in the test on MDA-MB-231 breast it was 30.5%; with RXF 393 renal, 9.77% (active); in the test on SF-268 CNS it was 94.7%. Moreover, the growth was 86.4% in the test with SF-295 CNS; 75.4% in the test with SF-539 CNS; 100% in the test with UACC-257 melanoma; 16.7% with M14 melanoma; 78% with HCT-15 colon; 50.6% in the test with HT29 colon. Further, the growth was 86.4% in the test on SNB-75 CNS; 93.6% in the test with SNB-19 CNS; 87.4% in the test on U251 CNS; 79% in the test with PC-3 prostate; 83.6% in the test with SK-MEL-5 melanoma; 100% with UACC-62 melanoma.
In the case of `Cc1ccc(C(=O)NN2C(=O)/C(=C/C=C/c3ccc([N+](=O)[O-])o3)SC2=S)cc1`, the growth in the test on DU-145 prostate is -100% (active); in the test on K-562 leukemia, 6.34% (active); in the test on MALME-3M melanoma it was -98% (active); in the test on MDA-MB-231 breast, -96.4% (active); with RXF 393 renal it was -90% (active); with SF-268 CNS, -86.7% (active). For the same compound, the growth is -87.6% (active) in the test with SF-295 CNS; -96.6% (active) in the test on SF-539 CNS; -81.5% (active) with UACC-257 melanoma; -70.6% (active) with M14 melanoma; -66.1% (active) with HCT-15 colon; -74.3% (active) in the test on HT29 colon. Further, the growth in the test with SNB-75 CNS is -85% (active); in the test on SNB-19 CNS it was -100% (active); with U251 CNS, -98.9% (active); in the test on PC-3 prostate, -15.1% (active); in the test with SK-MEL-5 melanoma, -100% (active); in the test with UACC-62 melanoma, -92.4% (active). Also, the growth in the test on LOX IMVI melanoma was -90.9% (active); with SK-MEL-28 melanoma, -94.3% (active).
Turning to `O=C1CCCc2cc(OCC(=O)N3CCCCC3)ccc2N1`, the growth in the test with DU-145 prostate is 122%; with K-562 leukemia it was 106%; in the test on MALME-3M melanoma it was 102%; in the test with MDA-MB-231 breast, 105%; with RXF 393 renal, 110%; with SF-268 CNS it was 108%. Besides, the growth was 99% in the test with SF-295 CNS; 101% in the test on SF-539 CNS; 111% in the test with UACC-257 melanoma; 116% in the test on M14 melanoma; 105% in the test on HCT-15 colon; 127% in the test with HT29 colon. Besides, the growth in the test on SNB-75 CNS is 101%; in the test on SNB-19 CNS, 99.7%; in the test on U251 CNS it was 107%; in the test with PC-3 prostate, 109%; with SK-MEL-5 melanoma it was 104%; in the test on UACC-62 melanoma, 105%. Moreover, the growth in the test on LOX IMVI melanoma was 97.1%; in the test on SK-MEL-28 melanoma, 119%.
